Compounds with a hit are over-represented: about 11% of the library has one in this group of screens.
Pf growth 96h: P. falciparum growth inhibition at 96 hours | Potency, µM (highest dose often 28.7 µM), for the others: at the top dose activity change, negative = inhibition, hits mostly inhibitors | AID 504834 | 6.9% of 320,000 active | P. falciparum luciferase reporter growth, 96 h
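96 h incubation, 37 C, 5% CO2, of luciferase-reporter P. falciparum-infected RBCs (2% hematocrit, 0.05% parasitemia final) with test compounds; endpoint luminescence.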
HCV inh: HCV inhibition. Huh7.5.1 HCVcc-Cre infection, luciferase reporter, 44 h. Potency, µM (highest dose often 41.8 µM), for inactives: at the top dose activity change, negative = inhibition, usual class: inhibitors. 3.4% of 340,000 active
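Cells seeded at 1,000/well and cultured 4 h, then compounds added followed by HCVcc-Cre virus (~0.5 moi). After 44 h further culture, luciferase substrate was added, plates held 15 min at room temperature, and luminescence read for 15 sec.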
Pf growth 48h: inhibits P. falciparum growth in the first generation, 48 h; P. falciparum luciferase growth in erythrocytes, 48 h; Potency, µM (titrated, usually from 28.7 µM), inactives show at the highest dose activity change, negative = inhibition, hits mostly inhibitors; 5.9% of 310,000 active; AID 504832
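First compound was added to culture medium, then infected red cells at 0.1% parasitemia and 2% hematocrit (final). After incubation at 37 C under 5% CO2, luciferase detection reagent was dispensed and light output recorded.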
AMA1-RON2 inh: inhibitors of Plasmodium falciparum AMA1-RON2 interaction; AlphaScreen AMA1-biotinylated RON2 peptide binding; AID 720542; 0.2% of 360,000 active; Potency, µM (titrated, usually from 58.2 µM), for the others: top-dose activity change, negative = inhibition, actives largely listed as inhibitors;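 note: 0% = vehicle wells and -100% = peptide control; nearly all actives have a fitted effect of over 45% in size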
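AMA1 (3D7) with his tag at 25 nM final met compounds first, then biotinylated RON2 peptide at 25 nM; detection used donor plus acceptor beads, 10 µg/mL apiece, read by AlphaScreen after 30 min at room temperature.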
* = called active by the depositor; ? = inconclusive; · = not tested or not shown; ! = not active in a repeat; [ ] = remark or other dose. Calls come from the whole dose curve; as a rule, active = well fitted curve in the direction sought with a large enough effect; inconclusive = small, poorly fitted or top-dose-only effect, or another doubt; inactive = no such curve, though single readings can be large; an effect the other way counts as inactive or inconclusive. Unless noted, % is set by controls: 0 for no effect and ±100 for the full control effect; potency is the fitted concentration of half-maximal effect.

SMILES | Pf growth 96h | HCV inh | Pf growth 48h | AMA1-RON2 inh
O=[N+]([O-])c1c(Nc2ccccc2)ccc2nonc12 | ? | 12% | 18% | 0%
Cn1c(NCc2ccco2)nc2c1c(=O)n(Cc1ccc(Br)cc1)c(=O)n2C | · | ? | 9.3µM* | -1%
CC[C@H]1OC(=O)C[C@@H](O)[C@H](C)[C@@H](O[C@@H]2O[C@H](C)C[C@H](N(C)C)[C@H]2O)[C@@H](CC=O)C[C@@H](C)C(=O)C=C[C@]2(C)O[C@H]2[C@@H]1C | 0.33µM* | · | 4.7µM* | ·
O=C(NCCN1CCN(c2ccccc2)CC1)Nc1cccc(Br)c1 | ? | 14µM* | ? | -20%
COc1cc(C2Nc3ccc4ccccc4c3C3=C2C(=O)CC(C)(C)C3)ccc1OC(C)C(=O)O (stereo unspecified) | ? | 4% | 1.7µM* | -4%
COc1ccc(N2CCN(C(=O)CN(c3ccc(OC)cc3)S(=O)(=O)c3ccccc3)CC2)cc1 | -8% | ? | 12µM* | ?
Cc1nc(-c2cccc(NC(=O)c3cccc(S(=O)(=O)N4CCCC4)c3)c2)cs1 | ? | 10µM* | 12µM* | 12%
COC(=O)[C@@H]1C[C@H]2CC[C@H](O)C[C@H]2N1Cc1ccccc1OC(=O)c1cccs1 | ? | 1%[8.37 µM] | 9.3µM* | 5%
Cc1cc(OCC(O)CN2CCN(CCO)CC2)ccc1C(C)C (stereo unspecified) | 9.3µM* | -14% | -9% | 6%
O=C(Nc1ccc(S(=O)(=O)N2CCCCC2)cc1)c1ccc(CN2CCOCC2)cc1 | -23% | 2.8µM* | ? | 22%
COc1ccc(CNC(=O)COC(=O)c2ccc(OCC3CCCO3)cc2)cc1 (stereo unspecified) | ? | -2% | ? | -3%
CCCCCn1c(CN(C)Cc2ccccc2)nc2c1c(=O)n(C)c(=O)n2C | 8%[5.75 µM] | 14µM*! | ? | ?
O=C(COc1ccc(C(=O)c2ccccc2)cc1)NC1CCCCC1 | 44% | 22% | 9% | 0%
O=C1CCCc2cc3c(cc21)CC1(C3)Cc2cc3c(cc2C1)C(=O)CCC3 | ? | 11µM* | 5.2µM* | -6%
CCc1cc(C(=O)Nc2ccc(S(=O)(=O)NC3=NCCCCC3)cc2)sc1C | 4.1µM* | ? | ? | 3%
CCc1cc2c(Sc3nc4ccccc4s3)ncnc2s1 | ? | 6% | 1.9µM* | -18%
CCOC(=O)N1CCN(C(=O)CN(Cc2ccc(Cl)cc2)S(=O)(=O)c2ccc(C)cc2)CC1 | 1.9µM* | ? | · | 0%
CSc1ccccc1C(=O)OCC(=O)N1CCCC1=O | ? | -8% | -24% | -10%
CC(=O)N1CCc2cc(Br)cc(S(=O)(=O)N3CCN(c4ccccn4)CC3)c21 | · | 10% | ? | -5%
CCNc1nc(N)nc(Oc2ccc(C(=O)OC)cc2)n1 | 0.26µM* | ? | 153% | 7%
Clc1ccc2c(c1)Nc1ccccc1CC2 | · | 20% | · | -20%
COc1ccc(C[C@H]2CN3C(=NC[C@@H]3Cc3ccc(O)cc3)N2C[C@H](C)NC(=O)c2ccc(C)c(Br)c2)cc1 | 0.83µM* | ? | 1.5µM* | 2%
CCCNC(=O)C1(C)CCCN(Cc2csc3ccccc23)C1 (stereo unspecified) | · | · | · | 6%
O=C(N[C@H]1/C=C\[C@@H](O)CCCC1)OCc1ccccc1 | · | -12% | · | -9%
COCCN(CC(=O)Nc1cccc(C)c1C)C(=O)c1oc2c(Cl)cccc2c1C | ? | ? | 9.3µM* | 8%
SMILES | Pf growth 96h | HCV inh | Pf growth 48h | AMA1-RON2 inh
c1ccc(-c2nnc(N3CCN(c4ccccn4)CC3)c3ccccc23)cc1 | · | 14µM* | 7.4µM* | 11%
O=C(CN(C(=O)CCC(=O)Nc1nccs1)c1cccc(F)c1)NCCc1ccccc1 | 13% | ? | 0% | -2%
COc1ccc2[nH]c3nc(SC(C)C)nnc3c2c1 | 5.2µM* | -19% | 405% | -16%
COc1ccc2[nH]c(C)c(C(=O)CN3CCN(C(=O)c4ccco4)CC3)c2c1 | · | -1% | ? | -2%
O=C(Nc1cccs1)Nc1c(F)c(F)cc(F)c1F | 4.7µM* | 32% | ? | 2%
CCN(CC)C1CCCCC1NS(=O)(=O)c1ccc(Cl)cc1 (stereo unspecified) | ? | 12% | -15% | 3%
CNC(=O)c1ccsc1NC(=O)c1coc2ccccc2c1=O | -12% | -17% | 18% | 16%
Cn1c(NCCCN2CCOCC2)nc2c1c(=O)n(Cc1ccc(Cl)c(Cl)c1)c(=O)n2C | · | ? | 13µM* | -11%
O=C(COc1ccc(F)cc1)N(Cc1ccc(Cl)cc1)C1CCS(=O)(=O)C1 (stereo unspecified) | -10% | 3% | -8% | -7%
O=C(C[n+]1cc(-c2ccc(F)cc2)n2c1CCC2)Nc1nc(-c2ccccc2)cs1 | ? | ? | ? | 13%[2.32 µM]
C#Cc1cccc(Nc2nc(NCc3ccccc3)nc3ccsc23)c1 | · | · | · | -17%
Cc1nc(N2CCN(c3ccccc3)CC2)nc2c1C(=O)CC(C)C2 (stereo unspecified) | -6% | 11µM* | 14% | -7%
Cc1ccc(S(=O)(=O)N2CCCCC2)cc1NC(=O)Cn1ncc(Cl)c(Cl)c1=O | · | 0.71µM* | · | 14%
CCOc1ccc(N2C(=O)CC(Sc3n[nH]c(-c4ccccc4)n3)C2=O)cc1 (stereo unspecified) | 29% | 14% | 10% | 57%
COc1ccccc1NC(=S)NC1CCC(CC2CCC(NC(=S)Nc3ccccc3OC)CC2)CC1 (stereo unspecified) | 8.3µM* | -8% | 12µM* | 0%
Cc1nnc2sc(SCC(=O)Nc3ccc(Br)cc3)nn2c1=O | ? | -2% | ? | 80%
O=C(COc1ccc(C(=O)c2ccccc2)cc1)NC1CCCCCC1 | ? | 11µM* | ? | -2%
Cc1nc(SCc2ccccc2C)n[nH]1 | -15% | -13% | 15% | 2%
COC(=O)c1sccc1NC(=O)c1cc(-c2ccc(C)cc2C)nc2ccccc12 | ? | -4% | ? | -2%
CCOC(=O)CC1C(=O)NCCN1S(=O)(=O)c1cccc(C(F)(F)F)c1 (stereo unspecified) | ? | 5% | 13% | 10%
O=C1CC(N2CCC(O)(c3ccc(Cl)cc3)CC2)C(=O)N1Cc1ccc(N2CCCC2=O)cc1 (stereo unspecified) | · | ? | 9.3µM* | -13%
COc1cc(C)c(CNc2ccc(OC)c(OC)c2)cc1C | · | · | 9.3µM* | ·
O=C(c1cccc(C(=O)N2CCN(c3ccccc3)CC2)c1)N1CCN(c2ccccc2)CC1 | · | ? | 13µM* | -11%
O=C(Nc1ccc(C(=O)N2CCCC2)cc1)c1cc(F)c(F)cc1Cl | · | · | · | -5%
CCN(CC)S(=O)(=O)c1ccc(/C=C/C(=O)N(c2ccccn2)C2CCCCC2)cc1 | 4.7µM* | -19% | -5% | -14%
Cc1ccsc1/C=N/n1c(-c2ccccn2)n[nH]c1=S | 47% | 0% | 38% | -1%
O=C(O)c1cccc2c1C(=O)c1ccccc1C2=O | -1% | 2% | 19% | -11%

Screens deposited in PubChem by National Center for Advancing Translational Sciences (NCATS).
